Screening results deposited in PubChem by ICCB-Longwood Screening Facility, Harvard Medical School.
This excerpt belongs to a sample that is enriched for hits.
Sa helicase inh = inhibitors of S. aureus replicative helicase, primary screen, biochemical, fluorescence unwinding readout. purified S. aureus helicase, fluorescence unwinding assay. inhibition, % (concentration not given with the values). 120,000 compounds, 0.05% hits. AID 485395, 2010; in the data active = inhibition above about 25%, passing the limit was not always enough
Sa growth 42C = S. aureus growth inhibition at 42 and 30 °C, primary screen, LtaS inhibitor project, RN4220, two temperatures | OD600, 20 h, 42 °C; hits give low values | relative growth, % (concentration not given with the values) | 170,000 compounds, 0.53% hits | AID 720641, 2013;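 active = relative growth at most 50% at the other temperature and 20+ points below 30 °C, or under 10% at both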
Each line names hits and unclear results; the compound was inactive in the other large screens.

CC1Cc2ccccc2N1C(=O)Nc1ccc(Cl)c(Cl)c1 (stereo not given)	none
CCN1CCN(c2cc3c(cc2F)c(=O)c(C(=O)O)cn3C2CC2)CC1	Sa growth 42C -0.9 (no result: Sa helicase inh)
O=C(O/N=C1\CCCc2oc3c(c21)CCCC3)c1ccc(F)cc1	none
Cc1cc(C)c2c(=O)n(CC(=O)NC(C)c3ccccc3)sc2n1 (stereo not given)	none
COc1cc(C)c(S(=O)(=O)n2ccnc2)cc1C(C)C	Sa growth 42C 2.4
O=c1oc2ccc(Cl)cc2c(=O)n1-c1cccc(C(F)(F)F)c1	Sa growth 42C -0.7
Cc1c(F)cccc1NC(=O)OCc1ccccc1	none
C=CCN(CC=C)S(=O)(=O)c1ccc(C(=O)Nc2nnc(-c3cc(C)ccc3C)o2)cc1	Sa growth 42C 1.7
COc1ccc(Nc2nc(N3CCN(S(C)(=O)=O)CC3)nc3ccccc23)cc1	none
CCOC(=O)c1c(C)[n+]([O-])c2ccc3c(non3O)c12	none
N#CCN(CC#N)C(=O)c1cccs1	none (no result: Sa helicase inh)
CCc1cc(C(=O)Cc2cnc[nH]2)c(O)cc1O	none (no result: Sa growth 42C)
CC(NC(=O)CSc1ccccn1)c1ccc2c(c1)OCO2 (stereo not given)	none
C=C(NC(=O)C(=C)NC(=O)c1csc(C2=NC3c4csc(n4)C4NC(=O)c5csc(n5)C(C(C)(O)C(C)O)NC(=O)C5CSC(=N5)C(=CC)NC(=O)C(C(C)O)NC(=O)c5csc(n5)C3(CC2)NC(=O)C(C)NC(=O)C(=C)NC(=O)C(C)NC(=O)C(C(C)CC)NC2C=Cc3c(C(C)O)cc(nc3C2O)C(=O)OC4C)n1)C(N)=O (stereo not given)	Sa growth 42C -1.0 (no result: Sa helicase inh)
